NSD2 HMT inh: blocks human histone methyltransferase NSD2 | O96028 | NSD2 peptide methylation, AlphaScreen, 120 min | inhibition, % at 12.5 µM | hit rate 0.54% among 310,000; in the data active = inhibition above about 50%
HDAC3 inhib: blocks human histone deacetylase 3 | hit rate 0.15% among 320,000 | inhibition, % at 8.3 µM | recombinant HDAC3, fluorogenic peptide/trypsin coupled, fluorescence; in the data active = inhibition above about 26%, passing the limit was not always enough
Target sequence (O15379 whole entry, looked up): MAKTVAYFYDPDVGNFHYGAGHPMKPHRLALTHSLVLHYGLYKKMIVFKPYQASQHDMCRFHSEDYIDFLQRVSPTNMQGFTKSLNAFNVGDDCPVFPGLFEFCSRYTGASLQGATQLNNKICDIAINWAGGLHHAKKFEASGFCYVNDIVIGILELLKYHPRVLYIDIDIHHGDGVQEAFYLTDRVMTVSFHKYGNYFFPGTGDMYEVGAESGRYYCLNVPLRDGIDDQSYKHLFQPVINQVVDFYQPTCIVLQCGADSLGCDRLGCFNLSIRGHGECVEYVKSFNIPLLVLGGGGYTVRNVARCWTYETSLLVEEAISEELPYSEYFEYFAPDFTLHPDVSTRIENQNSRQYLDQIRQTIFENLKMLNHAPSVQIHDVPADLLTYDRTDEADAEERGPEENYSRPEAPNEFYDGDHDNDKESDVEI
N-glyco inh: blocks N-linked glycosylation in D54 reporter cells; D54 ERlucT glycosylation luciferase reporter, 24 h; percent of 100 nM tunicamycin response; reporter increase, % at 12.5 µM; hit rate 0.23% among 360,000;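 active = mean luciferase reporter signal, scaled so untreated is 0 and the glycosylation-blocking control 100, at or above a set limit in every replicate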;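 also: luciferase carries N-glycosylation sites so blocking glycosylation raises the light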
CASP6 VEID inh: caspase-6 (human) enzyme inhibition | P55212 | purified caspase-6, Z-VEID-R110 cleavage fluorescence | inhibition, % at 12.5 µM | hit rate 0.53% among 350,000;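 active = mean inhibition across replicates at least about 35%, with every replicate also reaching that limit, limit read from the data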
Keap1 Nrf2 FP: disrupts human Keap1 binding to Nrf2 peptide; inhibition, % at 9.4 µM; hit rate 0.15% among 340,000; Keap1 Kelch-Nrf2 peptide fluorescence polarization, 1536-well; in the data active = inhibition above about 12%;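 also: human Keap1 Kelch domain with fluorescein labeled Nrf2 9mer peptide probe; higher means more block of Keap1 binding to Nrf2 peptide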
C-LANA FP: inhibitors of KSHV LANA C-terminal domain DNA binding | AID 504423 | inhibition, % at 9 µM | MBP-C-LANA/FAM-LBS DNA binding, fluorescence polarization | hit rate 0.078% among 340,000;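 active = highest replicate inhibition at or above 60% at 9 µM, even if other replicates fall short; inactive = all replicates below 60% inhibition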
Alpha artifact: AlphaScreen assay artifact in NSD2 counter-screen; shares compounds with NSD2 HMT inh; AlphaScreen artifact counterscreen, preloaded methylated H4 peptide; AC35, µM (highest dose often 10 µM); hit rate 9.4% among 1,500; call rule not given here
A number is an active result; n = inactive; u = inconclusive; x = no result shown. Most compounds without a hit are left out; they make up all but 1.1% or so of the library.

SMILES	NSD2 HMT inh	HDAC3 inhib	N-glyco inh	CASP6 VEID inh	Keap1 Nrf2 FP	C-LANA FP	Alpha artifact
O=C(NC[C@H]1CC[C@H]2[C@H](CN2Cc2cc(-c3ccccc3)on2)O1)c1ccc2c(c1)OCO2	x	x	x	n	x	x	x
COc1ccc(CC(=O)NCC(=O)N/N=C/c2ccc(C)o2)cc1	n	u	n	n	n	n	x
O=C(Nc1cccc(-c2cnc3ccccc3n2)c1)c1ccco1	n	n	n	x	n	n	x
C[C@H](CO)N1C[C@H](C)[C@H](CN(C)C)Oc2ccc(NC(=O)CCCCCC(=O)Nc3ccccc3N)cc2CC1=O	x	x	x	n	x	x	x
CCNC(=O)Cc1ccc(NS(=O)(=O)c2ccc(F)cc2)cc1	109	n	n	x	n	n	n
CO[C@@H]1CC[C@H]2CCOc3c(C#N)cccc3C(=O)N(C)CC3(CCCCC3)CC(=O)N(C)C[C@H]1O2	x	x	x	n	x	x	x
CO[C@H]1CC[C@@H]2CCN(C)C(=O)[C@@H](C)[C@@H](OC)CN(C)C(=O)c3cc(C#N)ccc3OC[C@@H]1O2	x	x	x	n	x	x	x
Cc1cc(-c2ccc(C)c(S(=O)(=O)N3CCN(c4ccccn4)CC3)c2)on1	130.9	n	n	n	n	n	n
CCOC(=O)Cc1nnc(NC(=O)C(CC)Sc2nncn2C)s1 (stereo unspecified)	x	n	n	n	n	n	x
Cc1c(CN(C)C)c2c(n1Cc1ccccc1)C(=O)c1ccccc1-2	92.7	n	n	x	n	n	5.73µM
CN1/C(=C\C(=O)COC(=O)c2ccc(O)c(O)c2)C(C)(C)c2ccccc21	56	n	x	n	x	x	n
Cc1c(-c2cccc(Cl)c2)nc2ccccc2c1C(=O)OC/C(O)=C(\C#N)c1nc2ccccc2[nH]1	56	n	63	n	n	n	n
COC(=O)N/N=C1/C/C(=N\NC(=O)OC)c2ccccc21	96.9	u	n	91.2	n	n	n
C=CCNc1nc(NCCCN2CCCC2=O)c2sc(-c3ccccc3)cc2n1	n	x	n	n	x	x	x
Cc1nn(-c2ccccc2)c(C)c1-c1cc(C(=O)N/N=C/c2ccc(O)cc2)[nH]n1	n	n	n	n	n	n	x
Cn1c(=O)c2c(nc(CN3CCc4ccccc4C3)n2CCc2ccccc2)n(C)c1=O	69	x	x	x	x	x	n
CC(=O)N1CCN(Cc2nc3cc(NC(=O)Cn4nc(C)c5ccccc5c4=O)ccc3n2C)CC1	59.9	n	n	x	n	n	n
CC=Cc1ccc2n(c1=O)C[C@H]1[C@H](CO)[C@@H](C(=O)Nc3ccccc3)N(CC3CCCC3)[C@@H]21 (mixture of isomers)	x	x	x	n	x	x	x
CCOc1ccc(NC(=O)CSc2nc3ccccc3c(=O)n2CCCC(=O)N2CCCC2)cc1	118	n	n	x	n	n	n
Cc1nc([N+](=O)[O-])c(Sc2nc3ccccc3[nH]2)n1Cc1ccccc1	n	n	n	n	n	n	x
CN(C)c1cccc2c1c(NC(=O)Nc1ccccc1)nn2C	87.7	x	n	n	n	n	n
CCc1ccc(S(=O)(=O)/N=C2\C=C(Nc3cccc(C(=O)O)c3)C(=O)c3ccccc32)cc1	132.3	n	n	99.5	n	n	9.25µM
COc1ccc(-n2nnnc2SCC(=O)c2ccc3c(c2)OCCO3)cc1	97.9	n	n	x	n	n	n
COc1ccccc1Nc1cc2cc(Br)ccc2c(=O)[nH]1	x	n	n	x	n	n	x
CC(C)NCC#CCOc1ccc(Cl)cc1	53	n	n	n	n	n	n
SMILES	NSD2 HMT inh	HDAC3 inhib	N-glyco inh	CASP6 VEID inh	Keap1 Nrf2 FP	C-LANA FP	Alpha artifact
Cc1oc2c(c1C(=O)c1ccccc1)C(=O)C(=O)c1ccccc1-2	50.2	n	n	x	n	n	n
CCOC(=O)c1c(C)oc2c1c(C=NCCC(=O)O)c(O)c1ccccc12	163.6	n	n	n	n	n	n
Nc1nonc1C(=O)N/N=C/c1cc2c(cc1[N+](=O)[O-])OCO2	112.8	n	n	n	n	n	n
CO[C@@H]1CN(C)C(=O)c2ccc(NC(=O)c3ccc(F)cc3)cc2OC[C@H](C)N(C)C[C@@H]1C	x	x	x	n	x	x	x
O=C(N/N=C/c1cc(O)ccc1Br)c1cccnc1	n	n	n	n	n	n	x
CC1CCCC(NC(=O)COC(=O)c2c[nH]c(=O)[nH]c2=O)C1C (stereo unspecified)	77.8	n	n	x	n	n	n
C[C@@H]1CN([C@H](C)CO)S(=O)(=O)c2ccc(C3=CCCCC3)cc2O[C@H]1CN(C)C(=O)Cc1ccncc1	x	x	x	n	x	x	x
CCOC(=O)c1cc(-c2ccc(F)cc2)nc2c1c(=O)[nH]c(=O)n2Cc1ccccc1	86	n	n	n	n	n	n
COCCN(C(=O)CCC(=O)Nc1cc(C)on1)C(C(=O)NC(C)(C)C)c1ccccc1Cl (stereo unspecified)	139.7	n	n	n	n	n	n
CC(=O)Nc1ccc(N(C(=O)CNC(=O)c2ccco2)C(C(=O)NCC2CCCO2)c2ccccc2)cc1 (stereo unspecified)	51.4	n	n	n	n	n	n
Cc1cc(NC(=O)CSc2nc3ccccc3cc2C#N)no1	54.9	n	n	n	n	n	n
CCCCN(CC)CCNC(=O)CN(C)S(=O)(=O)c1ccc2c(c1)c(=O)n(C)c(=O)n2C	60.9	n	n	x	n	n	n
O=C1/C(=C\c2ccc(O)cc2)SC(=S)N1c1cccnc1	n	n	n	n	n	n	x
CCOC(=O)CCCCC(=O)c1[nH]c(=O)[nH]c1CSc1nc(C)cc(=O)[nH]1	105.9	n	n	n	n	n	n
CO[C@@H]1CN(C)C(=O)c2cc(NC(=O)C3CCC3)ccc2OC[C@@H](C)N(Cc2cccnc2)C[C@@H]1C	x	x	x	n	x	x	x
CNC[C@@H]1OCCCC[C@H](C)Oc2ccc(NS(=O)(=O)c3cn(C)cn3)cc2C(=O)N([C@@H](C)CO)C[C@H]1C	x	x	x	n	x	x	x
COc1ccc2c(c1)C(=O)N(c1ccccc1OC)C(=O)C2	n	n	n	n	n	n	x
COc1cc(C)c2sc3ccccc3c(=O)c2c1NCCN(C)C	161.3	x	n	n	x	x	3.25µM
COc1ccc(NC(=S)Nc2cccc3cnccc23)cc1	54.5	n	n	x	n	n	n
S=C(Nc1cccnc1)Nc1cccc2cnccc12	107.9	n	n	44.0	n	n	n
O=C(CSc1ccc(Cl)cc1)Nc1cccc(-c2nc3ncccc3o2)c1	n	n	n	x	n	n	x
Cc1ccc(S(=O)(=O)N(C)C[C@@H]2Oc3ccc(NC(=O)NC(C)C)cc3C(=O)N([C@H](C)CO)C[C@H]2C)cc1	x	x	x	n	x	x	x
COc1ccc(NC(=O)CN(C)S(=O)(=O)c2ccc(C)cc2)c([N+](=O)[O-])c1	66.6	n	n	n	n	n	n
CCOC(=O)C1=C(O)/C(=C/c2ccc(OCC(=O)O)c(OCC)c2)SC1=Nc1ccccc1	n	n	n	n	n	n	x
CCOc1ccc(-n2cnc3sc4c(c3c2=O)CCCC4)cc1	58.3	n	n	n	x	x	n
COc1ccccc1NC(=O)N(C)C[C@H]1Oc2ncc(C#CCN(C)C)cc2C(=O)N([C@H](C)CO)C[C@@H]1C	x	x	x	n	x	x	x
COc1cc(NCCCNC(C)C)c2nccc(C)c2c1	106.6	x	n	87.9	n	n	n
Cc1c(-c2ccc(/C=N/NC(=O)C(=O)Nc3ccccc3F)o2)cccc1[N+](=O)[O-]	64.2	x	n	n	x	x	n
Cc1ccccc1CN1CCN(C(=O)c2ccco2)CC1	56.1	n	n	n	n	n	n
OCCCc1nc2n(n1)C(c1cccs1)C=C(c1ccc(Br)cc1)N2 (stereo unspecified)	x	n	x	x	x	x	x

Assay outcomes as filed in PubChem BioAssay.
